High-throughput results (PubChem BioAssay)
The list is not random: actives were taken first. Their share in the collection is about 2.2%.
Abeta rescue: restores growth of yeast expressing A-beta42 peptide; yeast expressing A-beta42, growth rescue, OD600, 48 h; response scale: 0% DMSO, 100% iron-clioquinol control; Potency, µM (highest dose often 46.1 µM), usual class: activators; hit rate 0.063% among 410,000; AID 1347071; also: nearly all actives have a fitted effect of over 55% in size
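Yeast growth medium received pinned compounds, then yeast cells expressing toxic A-beta were added; plates incubated at 30 C for 48 hr. Growth read as absorbance at 600 nm, normalized to DMSO and equimolar FeCl3 plus clioquinol controls.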
FUS suppressor: suppressors of FUS proteinopathy in yeast. S. cerevisiae FUS-expressing, growth rescue, OD600, 24 h. Potency, µM (highest dose often 76.6 µM), most hits filed as activators. hit rate 0.24% among 390,000;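 also: plate controls were DMSO vehicle for no effect and reference control for full effect; nearly all actives have a fitted effect of over 55% in size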
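Yeast FUS proteinopathy model; galactose-induced FUS (2%), starting OD 0.005. Cpds in dilution series, 24hr, 30C, 99% humidity. Abs 600 nm growth. Pos ctrl CP55940 (top 92uM final); neg ctrl DMSO.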
TDP43 rescue: TDP-43 toxicity inhibition in yeast; TDP-43 expressing yeast growth rescue, BacTiter-Glo, 24 h; Potency, µM (series often up to 46.1 µM), for the others: at the highest dose growth rescue (activation), hits mostly activators; hit rate 1.8% among 410,000; also: % of control where 0% means no effect; nearly all actives have a fitted effect of over 50% in size
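In this qHTS, compounds that restore growth of yeast expressing TDP-43 appear as activators. Cells (OD600=0.02, galactose medium, raffinose-pregrown) are incubated with compound 24 hr at 30 deg C and growth is quantified by BacTiter-Glo.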
ERG-DNA inh: ERG Ets/DNA interaction inhibition | P11308 | fluorescence polarization, His-ERG Ets domain / labelled DNA | Potency, µM (doses to about 76.9 µM), without a hit: at the highest dose FP activity, negative = inhibition, hits mostly inhibitors | hit rate 0.028% among 370,000 | AID 624246; active = well fitted inhibition curve with a large enough effect in the polarisation, with a control signal flat; inconclusive = small, poorly fitted or top-dose-only effect, or effect the other way, or a change in a side signal; inactive = no such curve, though single readings can be large or run the other way; the % refers to the polarisation;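 also: polarization taken with two DNA probes labelled with fluorescein and Texas red; % of control where 0% means no effect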
Target sequence (P11308 whole entry, looked up, the tested form may be a part): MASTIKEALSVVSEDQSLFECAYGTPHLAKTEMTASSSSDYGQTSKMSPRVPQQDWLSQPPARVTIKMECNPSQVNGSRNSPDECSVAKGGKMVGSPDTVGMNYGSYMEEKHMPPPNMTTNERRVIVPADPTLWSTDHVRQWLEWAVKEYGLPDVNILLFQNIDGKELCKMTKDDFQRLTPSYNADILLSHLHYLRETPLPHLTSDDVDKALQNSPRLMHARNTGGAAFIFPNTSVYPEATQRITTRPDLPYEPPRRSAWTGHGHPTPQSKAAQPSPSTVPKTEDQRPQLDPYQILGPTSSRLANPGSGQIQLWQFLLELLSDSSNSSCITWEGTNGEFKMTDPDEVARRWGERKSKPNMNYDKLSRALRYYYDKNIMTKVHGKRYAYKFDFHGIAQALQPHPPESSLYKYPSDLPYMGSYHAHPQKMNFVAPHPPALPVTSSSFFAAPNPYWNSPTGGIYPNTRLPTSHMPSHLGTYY
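His-tagged ERG Ets domain (1 uM in the protein solution; 300mM KCl, 50mM Tris-HCl, 1mM EDTA, 1mM DTT, pH 7.5) received compound, then a probe mix of 5 nM fluorescein-DNA and 100nM Texas-615-DNA. Fluorescence polarization was read for both dyes.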
Mito fusion act: inhibitors of mitochondrial division or activators of mitochondrial fusion. S. cerevisiae fusion-defective mutant growth rescue, CellTiterGlo 48 h. AID 485298. hit rate 0.23% among 320,000. Potency, µM (doses to about 46.1 µM), for inactives: at the highest dose growth rescue (activation), hits mostly activators; also: % of control where 0% means no effect; nearly all actives have a fitted effect of over 45% in size
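Yeast fusion mutant, YPEG (non-fermentable carbon), compound, 48 h at 37C non-permissive; CellTiterGlo added, 10 min RT, luminescence read. Rescued growth = division inhibition.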
aSyn yeast inh: rescues yeast growth from alpha-synuclein toxicity; Yeast expressing alpha-synuclein, growth rescue, BacTiter-Glo, 24 h; Potency, µM (titrated, usually from 46.1 µM), inactives show at the top dose growth rescue (activation), actives largely listed as activators; hit rate 0.14% among 370,000; AID 652106; also: % of control where 0% means no effect; nearly all actives have a fitted effect of over 65% in size
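Rescue of yeast growth: cells expressing toxic alpha-synuclein, induced in galactose at OD600 0.02, incubated with compound 24 h at 30 C. ATP luminescence quantified growth; inhibitors of toxicity appear as activators.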
* = called active by the depositor; i = inactive; ? = inconclusive; · = no result shown; ! = not confirmed by another sample; [ ] = dose if it differs, or a comment. Unless noted, calls follow the shape of the dose curve; as a rule, active = well fitted curve in the direction sought with a large enough effect; inconclusive = small, poorly fitted or top-dose-only effect, or another doubt; inactive = no such curve, though single readings can be large; an effect the other way counts as inactive or inconclusive. Potency is read from the fitted curve at half-maximal effect.

SMILES | Abeta rescue | FUS suppressor | TDP43 rescue | ERG-DNA inh | Mito fusion act | aSyn yeast inh
CC(C)(C)c1cnnn1-c1ccc(C(=O)CCl)cc1 | i | i | 8.9µM* | 3% | -31% | -9%
COc1ccc(S(=O)(=O)NCc2cccn2Cc2cccc(C)c2)cc1OC | i | i | 35µM* | -2% | · | ·
Cc1cccc2sc(N(Cc3cccnc3)C(=O)c3ccco3)nc12 | i | i | 18µM* | -2% | · | ·
COc1ccc(Oc2c(Br)cnn(Cc3cccc4ccccc34)c2=O)cc1 | · | i | · | · | · | ·
Cc1cccc2sc(N(Cc3cccnc3)C(=O)CCc3ccccc3)nc12 | i | ? | ? | 5% | · | ·
Cc1ccc(-n2c(SCc3nc(-c4ccccc4C)no3)nnc2-c2ccncc2)cc1C | i | i | 32µM* | 1% | · | ·
Cc1cc(C)nc(NC(=O)Cc2ccc(Cl)cc2)c1 | i | i | 18µM* | 3% | 0% | -7%
S=C(NCCCCc1ccccc1)NCc1ccccc1 | 16µM* | i | 15% | 5% | -6% | 0%
COc1ccc(NC(=O)NCc2cccn2C)c(OC)c1 | i | 28µM* | -3% | 6% | -4% | -2%
COc1ccc(C=NNC(=O)NN=Cc2ccc(OC)c(OC)c2)cc1OC | i | i | -14% | 20% | · | -3%
CCOC(=O)CC[C@@]1(C(=O)OCC)C[C@@H](CC(=O)NCCCOC)C(=O)N2CCCC=C21 | · | i | · | · | · | ·
O=C(CC(O)CCc1ccccc1)c1ccc(O)cc1 (configuration not stated) | ? | i | 10µM* | 6% | · | -1%
CCCC1(C)C(C#N)C(=O)NC(=O)C1C#N (configuration not stated) | i | i | -5% | 18% | · | 5%
CCc1ccccc1NCc1nnc2n1CCCCC2 | i | i | 20% | 4% | · | 5%
COc1ccc2c(c1)c(=O)oc1cc(OCC(=O)NC3CC3)ccc12 | i | i | 8% | -6% | -8% | -1%
Cc1ccc2nc3ccc(N4CCN(C)CC4)nn3c(=O)c2c1 | i | · | 23% | 3% | 1% | 0%
COC(=O)N1C(=O)[C@@](c2ccc(OC)cc2)(C(C)C)N1C(=O)OC | i | i | 15% | -4% | 1% | 8%
CCOC(=O)c1c(C)oc2c1C(=O)c1ccccc1C2=O | i | i | 3.2µM* | 2% | -4% | -4%
Cc1ccc(C23CC4CC(CC(NC(=O)NC(C)(C)CO)(C4)C2)C3)cc1 | i | i | 22µM* | -4% | ? | ·
CCS(=O)(=O)n1nc(-c2ccc(Cl)cc2)nc1SC | i | i | 16µM* | -12% | -6% | 0%
COc1ccccc1N1CCN(CCN(C(=O)c2ccc(F)cc2)c2ccccn2)CC1 | i | i | 18% | 5% | 1% | 14µM*!
C=CCOn1c(C)c(C(C)=O)c2c3no[n+]([O-])c3ccc21 | i | i | 7.1µM* | -3% | 2% | 5%
CCn1c(=O)c2cc(C(=O)N(C)c3cc(Cl)c(OC)cc3OC)sc2c2ccccc21 | i | i | -23% | 1% | · | ·
COc1ccc(C(O)c2nc(-c3cccs3)cs2)cc1 (configuration not stated) | i | i | 16µM* | · | · | 18%
Cc1ccc(C2=NN(C(=O)CCl)C(c3cccs3)C2)o1 (configuration not stated) | i | i | 20µM* | 1% | 2% | 1%
SMILES | Abeta rescue | FUS suppressor | TDP43 rescue | ERG-DNA inh | Mito fusion act | aSyn yeast inh
Cc1ccc(Cl)cc1-n1ncc2c(NCCC3=CCCCC3)ncnc21 | i | ? | 35µM* | -1% | · | ·
O=C(Cn1cnc([N+](=O)[O-])c1)c1ccc(Cl)cc1 | i | i | 16µM* | 38% | 20% | 0%
COc1cccc(-c2nc(N3CC(C)CC(C)C3)c3ccccc3n2)c1O (configuration not stated) | i | i | 13µM* | -8% | 9% | 7%
C/C(=N/NC(=O)CSc1nnc(SCc2ccc(C)cc2)s1)c1cccc(O)c1 | · | i | · | · | · | ·
O=C1CC(c2ccc3c(c2)OCO3)c2cc3c(cc2N1)OCO3 (configuration not stated) | i | i | 18% | -4% | 16% | 1%
CCOC(=O)C1CCN(C(=O)Cn2c(=O)oc3cc(S(=O)(=O)N4CCCC4)ccc32)CC1 | i | i | 18% | -1% | 2% | -1%
Cc1cc(C)c(C(N)=O)c(SCC(=O)c2cc(C)c(C)cc2C)n1 | i | · | 10% | -1% | 10% | 0%
O=c1c2ccc([N+](=O)[O-])cc2ncn1CCOc1ccc(Cl)cc1 | i | i | 25µM* | 5% | 3% | 7%
CCCCCCCCN1C(=O)[C@@H](CC(=O)N2CCN(C(=O)C3CC3)CC2)C[C@@]2(C(=O)OC)C1=C[C@H](C(C)C)O[C@@H]2C1CC1 | · | 28µM* | · | · | · | ·
Cc1ccc2nc(CN3CCN(C(=O)Nc4cccc(C)c4C)CC3)oc2c1 | i | i | 28% | 0% | · | ·
CC(C)CN1C(=O)C[C@]2(C(=O)N(C)c3ccc(NC(=O)C(F)(F)F)cc32)C1c1ccccc1 (some centres not stated) | · | i | · | · | · | ·
CCCC[C@@H]1Cc2[nH][nH]c(=O)c2[C@H](c2cccc3ccccc23)O1 | i | i | 11µM* | · | · | -1%
O=C(c1ccc(N2CCN(C(=O)c3ccc(F)cc3F)CC2)cc1)c1cccc(F)c1 | i | i | 18µM* | -1% | -6% | 10%
O=C(Nc1ccc(F)cc1F)c1cc(S(=O)(=O)N2CCCCC2)c[nH]1 | i | i | -3% | 1% | · | -1%
O[C@@H]1COC(Nc2ccc(N=Nc3ccccc3)cc2)C[C@@H]1O (some centres not stated) | i | i | 13µM* | 0% | -3% | -2%
CSc1nc(N)n2nc(C(C)(C)C)cc2n1 | i | i | 18µM* | -1% | 0% | -15%
CCCN(C(=O)c1cc2c(=O)n(CC)c3ccccc3c2s1)c1ccccc1F | i | i | 7% | 1% | · | ·
OCc1cn(-c2ccccc2)nc1-c1cc2ccccc2o1 | i | i | 16µM* | 11% | 9% | 7%
CCN(CC)c1nc2c(S(=O)(=O)c3ccc(C)cc3)nnn2c2ccsc12 | i | i | -1% | 6% | · | ·
O=C(CSc1nccn1-c1cccc(Cl)c1)Nc1ccc2c(c1)OCCO2 | i | i | ? | 8% | 3% | 6%
Cc1cc2cc(CNC(=O)c3cccs3)ccc2n1C | i | i | -2% | 18µM* | · | -2%
CSc1ccc(CCNC(=O)c2c(C)oc3ncn(C)c(=O)c23)cc1 | i | i | 0% | -4% | · | ·
